Measurements reported in PubChem BioAssay AID463190 (Sanford-Burnham Center for Chemical Genomics, 2010).
Screen size: about 330,000 compounds; about 7,300 (2.2%) were called active. The entries come from a sample that favours actives as a whole. Values without a mark were called inactive.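 Rule for the calls: active = inhibition of at least 40%; inactive = the rest.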

Assay: growth inhibition of tim10-1 ts yeast – luminescence, uHTS, primary screen (AID 463190);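 note: mutant grown at 25 °C; 0% = DMSO wells with yeast and 100% = wells holding no yeast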
Details: S. cerevisiae tim10-1 ts strain growth, BacTiter-Glo, 24 h; at 20 µM; hits give high values

SMILES | inhibition
O=C(c1ccco1)N1CCN(C(=O)c2cc(-c3ccccc3F)no2)CC1 | 26%
Cc1nn(Cc2ccc(Cl)c(Cl)c2)c(C)c1NC(=O)c1cc(C2CC2)on1 | 57% (active)
COC(=O)c1cc(NC(=O)c2nn(C)c(=O)c3ccccc23)cc(C(=O)OC)c1 | 13.9%
COC(=O)c1cccc([N+](=O)[O-])c1CS(=O)(=O)c1ccc(C)cc1 | 24.5%
N#CC(C(N)=O)=C1CCC2(CC1)OCCCCO2 | 17.1%
COc1ccc(C(C)=O)cc1COc1ccc(Cl)c(C)c1 | 3.35%
CC(C)(CCl)C(=O)Nc1ccc(Sc2ccc(F)cc2)cc1 | 53.5% (active)
CCOc1ccccc1N(CC(=O)NC1CCCCC1)C(=O)CCCC(=O)Nc1ccccn1 | 10.6%
O=C(NCCCn1ccnc1)/C(=C\c1ccccc1F)NC(=O)c1ccccc1 | -16.4%
O=C(NC(Cc1ccc(O)cc1)C(=O)O)/C(=C/c1ccccc1)NC(=O)c1ccccc1 (stereo not drawn) | -12.7%
Cc1[nH]c2ccccc2c1C(=O)C(C)Sc1nnc(C2CC2)o1 (stereo not drawn) | -11.7%
CCc1ccccc1NC1c2ccccc2C(=O)N1c1cccnc1 (stereo not drawn) | 36.7%
COc1ccc(/C=C/C(=O)Nc2c(C)nn(C)c2C)cc1COc1ccc(Br)cc1 | 29.4%
O=C(CC1N=C2c3ccccc3N=C(SCc3ccccc3Cl)N2C1=O)NCc1ccco1 (stereo not drawn) | 24.8%
O=C1Nc2ccc(Br)cc2/C1=N/N=C/C1=C(N2CCOCC2)C(=C\c2ccccc2)/CC1 | 45.5% (active)
Cc1cc(C)c(S(=O)(=O)c2ccccc2)c(OC(=O)c2c(F)cccc2Cl)n1 | 42.6% (active)
CCOC(=O)C1=C(CSc2nccn2C)NC(=O)NC1c1ccc(OC)cc1 (stereo not drawn) | 15.6%
OC1CN=C2Sc3ccccc3N2C1 (stereo not drawn) | 10.5%
NC(=O)CCC(NS(=O)(=O)c1ccc(Cl)cc1)C(=O)NCc1ccccc1Cl (stereo not drawn) | -4.94%
CN(Cc1cccs1)C(=O)Cc1c[nH]c2ccccc12 | 14.6%
Cc1ccc(NS(=O)(=O)c2ccc(C(=O)NCCCN3CCOCC3)cc2)cc1 | -36%

SMILES | inhibition
Cc1cccc(N=Nc2c(O)[nH]c3ccc(F)cc23)c1 | 43.6% (active)
O=C(NOCc1ccccc1)c1cccc([N+](=O)[O-])c1 | 21.3%
Cc1cc(C(=O)Nc2c(C)nn(Cc3ccccc3)c2C)on1 | 1.72%
CC(=O)Oc1ccc2c(=O)oc(-c3ccc([N+](=O)[O-])cc3)nc2c1 | 22.6%
Cc1[nH]c(=O)c(C(=O)/C=C/c2ccccc2)c2c1CCCC2 | 46.1% (active)
O=C(CCl)Nc1cccc(CP(=O)(c2ccccc2)c2ccccc2)c1 | 9.52%
O=C1C(=O)N(CCN2CCOCC2)C(c2ccccn2)/C1=C(/O)c1ccc(Cl)cc1 (stereo not drawn) | 13.6%
CCOC(=O)c1cn(CC)c2cc(F)c(F)cc2c1=O | -8.23%
CS(=O)(=O)N(Cc1ccccc1)c1ccc(C(=O)NN=C2CCCCCC2)cc1 | 17.2%
CCc1nc(C)cn1S(=O)(=O)c1cc([N+](=O)[O-])ccc1Cl | 53.6% (active)
O=C(NNC(=S)NC(=O)c1cn(-c2ccccc2)nc1-c1ccccc1)c1ccncc1 | 13.6%
Cc1cc(N2C(=O)c3ccc(C(=O)NCc4ccccc4)cc3C2=O)no1 | 11.1%
CN(c1ccccc1)S(=O)(=O)c1ccc(NC(=O)COc2ccccc2)cc1 | 40.2% (active)
O=C(Cc1ccccc1)Nc1c(C(=O)N2CCCCCC2)cnn1-c1ccccc1 | 29.5%
CN(C(=O)COC(=O)CNC(=O)C12CC3CC(CC(C3)C1)C2)c1ccccc1 | 4.63%
O=S(=O)(c1ccc(F)cc1)n1ccc(-c2cnc(-c3ccccc3)s2)n1 | 24.1%
COc1ccccc1N1CCN(C(=O)c2cc3c(-c4ccc(Cl)cc4)nn(C)c3s2)CC1 | 15.4%
CCOc1ccc(CCNC(=O)C2=C(C)C(=O)OC23CCC(C)CC3)cc1OCC (stereo not drawn) | 19.9%
CCCCCC1CCC(c2nnc(SCC(C)=O)o2)CC1 (stereo not drawn) | 42.3% (active)
Cc1ccc(S(=O)(=O)Nc2ccc3ncccc3c2)cc1 | 18.6%
Cc1ccc(CNC(=O)Cc2cn(C)c3ccccc23)cc1 | 27.3%

SMILES | inhibition
CN1C(=O)c2ccc(C(=O)Nc3ccc(Br)cn3)cc2C1=O | 6.17%
COc1ccccc1C1CCN(c2ccc([N+](=O)[O-])cn2)CC1 | 14.4%
COc1ccc(-c2nc3ccccc3c(=O)n2CCc2ccc(O)cc2)cc1 | 25.8%
CCOC(=O)c1c(-c2cccc(N)c2)cn2ccccc12 | 10.5%
CC(=O)c1ccc(NC(=S)NC(=O)CC(C)C)cc1 | 14.6%
O=C(NCc1ccc2c(c1)OCO2)C(=O)NCC1OCCN1S(=O)(=O)c1ccc(F)cc1 (stereo not drawn) | -2.49%
O=C(NCCc1ccc(F)cc1)c1ccc(S(=O)(=O)N2CCCCC2)cc1 | 41.8% (active)
Cc1ccc(NNC(=O)c2c(F)cccc2Cl)cc1Cl | 14%
COc1ccc(-n2c(=O)[nH]c3cc(C(=O)NCCc4ccc(OC)c(OC)c4)ccc3c2=O)c(OC)c1 | 7.83%
Cn1sc(=O)c2cc(S(=O)(=O)NC3CC3)ccc21 | 22.8%
Nc1nc(-c2sc3nc4c(cc3c2N)CCCC4)nc(N2CCOCC2)n1 | 27.8%
C=CCn1c(COc2ccc(F)cc2)nnc1SCC(=O)Nc1cccc(S(N)(=O)=O)c1 | -3.82%
CCCc1nc2c(c(=O)c3ccccc3n2C)c(=O)n1C1CCCCCC1 | 43.1% (active)
O=C(CSc1ncn[nH]1)Nc1ccc(Br)cc1Br | -12.6%
Cc1cccc(C2c3[nH]c4ccccc4c3CCN2C(=O)c2cc(-c3cccn3C)n[nH]2)n1 (stereo not drawn) | 44% (active)
CCCCN1C(=S)NC[C@@H]1C(C)CC (stereo partly drawn) | 20.5%
Cc1nc(-c2ccc([N+](=O)[O-])cc2)c(-c2ccccc2)o1 | 14.6%
COc1cc([N+](=O)[O-])ccc1NC(=O)CN1CCCC1 | 6.08%
CCn1c(SCC(=O)Nc2cc(C)c(Cl)cc2OC)nnc1-c1ccco1 | 14%
O=C(O)c1ccccc1CSc1nc2ccccc2s1 | 2.18%
Cc1ccc2c(c1)C1CN(C)CCC1N2C(=S)Nc1ccc(OC(F)F)cc1 (stereo not drawn) | 3.44%
